In article PMC5540273 (PLoS ONE, 2017):

Legend:
Settings in all cases: concentration: 1 μM, replicates: in singlicate; n = 1
[1] = system: RPS6KA5(Kin.Dom.2-C-terminal)
[2] = system: T1, RSK1(Kin.Dom.1-N-terminal)
T1 construct: gene RPS6KA1

[3] = system: T2, RSK1(Kin.Dom.2-C-terminal)
T2 construct: gene RPS6KA1

[4] = system: T3, RSK2(Kin.Dom.1-N-terminal)
T3 construct: gene RPS6KA3

[5] = system: T4, RSK2(Kin.Dom.2-C-terminal)
T4 construct: gene RPS6KA3

[6] = system: T5, RSK3(Kin.Dom.1-N-terminal)
T5 construct: gene RPS6KA2

[7] = system: T6, RSK3(Kin.Dom.2-C-terminal)
T6 construct: gene RPS6KA2

[8] = system: T7, RSK4(Kin.Dom.1-N-terminal)
T7 construct: gene RPS6KA6

[9] = system: T8, RSK4(Kin.Dom.2-C-terminal)
T8 construct: gene RPS6KA6

S6K1 = system: S6K1
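Further: KINOMEscan kinase panel screen.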

COc1cc2c(Nc3cccc(NC(=O)c4ccccc4)c3)ncnc2cc1OCCCN1CCOCC1 [GSK223810]
%Inh [1]: 0%
%Inh [2]: 2%
%Inh [3]: 0%
%Inh [4]: 18%
%Inh [5]: 20%
%Inh [6]: 13%
%Inh [7]: 11%
%Inh [8]: 20%
%Inh [9]: 14%
%Inh (S6K1): 0%

COC(=O)c1cccc(NC(=O)NCCNc2ccnc(Nc3ccc(F)cc3)n2)c1 [GSK1379883]
%Inh [1]: 4%
%Inh [2]: 30%
%Inh [3]: 0%
%Inh [4]: 0%
%Inh [5]: 0%
%Inh [6]: 0%
%Inh [7]: 0%
%Inh [8]: 0%
%Inh [9]: 11%
%Inh (S6K1): 0%

CCc1nc(-c2cccc(C)c2)c(-c2ccnc(NC(=O)c3ccccc3)c2)s1
%Inh [1]: 1%
%Inh [2]: 0%
%Inh [3]: 53%
%Inh [4]: 0%
%Inh [5]: 39%
%Inh [6]: 0%
%Inh [7]: 5%
%Inh [9]: 46%
%Inh (S6K1): 0%

CNc1nccc(-c2c(-c3ccc(F)cc3)ncn2C2CCN(C)CC2)n1 [SB-222903]
%Inh [1]: 12%
%Inh [2]: 0%
%Inh [3]: 32%
%Inh [4]: 5%
%Inh [5]: 0%
%Inh [6]: 0%
%Inh [7]: 0%
%Inh [8]: 0%
%Inh [9]: 73%
%Inh (S6K1): 0%

COC(=O)c1c(-c2ccccc2)c2cc(Cl)ccc2c(=O)n1Cc1ccc(S(C)(=O)=O)cc1
%Inh [1]: 0%
%Inh [2]: 5%
%Inh [3]: 11%
%Inh [4]: 5%
%Inh [5]: 15%
%Inh [6]: 9%
%Inh [7]: 6%
%Inh [8]: 0%
%Inh [9]: 8%
%Inh (S6K1): 0%
